Gal4-VP16 FLuc: inhibits Gal4-VP16 luciferase reporter, ROR gamma counter-screen | Potency, µM (titrated, usually from 53.6 µM), for inactives: top-dose activity, negative = inhibition, actives largely listed as inhibitors | 3.5% of 310,000 active | Drosophila S2 Gal4-VP16 UAS-luciferase, luminescence, 20 h;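 further: Gal4-VP16 expression switched on by copper sulfate through the metallothionein promoter; on the % scale 0 is the no-effect control and ±100 the full control effect; nearly all actives have a fitted effect of over 50% in size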
Sfp inh: blocks B. subtilis Sfp PPTase activity; 3.5% of 310,000 active; AID 1490; Potency, µM, inactives show largest response in the series, negative = inhibition, hits mostly inhibitors; Biochemical Sfp PPTase activity, qHTS;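 further: the enzyme is Sfp with the accession as filed and its product quenches rhodamine fluorescence; 0% = enzyme reaction without inhibitor and -100% = no enzyme wells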
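With Hepes-Na pH 7.6 buffer containing 10 mM MgCl2, Sfp (15 nM) modified BHQ-2-YbbR (12.5 uM) using rhodamine-CoA (5 uM). Two reads 30 minutes apart at 525/598 nm yielded each well's rate.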
ClpP mod: qHTS Assay for Activators of ClpP; 1.9% of 340,000 active; Potency, µM (doses to about 57.5 µM), inactives show at the top dose activity change, negative = active; ATP-dependent Clp protease proteolytic subunit (Bacillus subtilis (strain 168)), P80244; purified B. subtilis ClpP, FRET peptide cleavage, 20 min; active means well fitted falling curve with a large enough effect; inconclusive means small, poorly fitted or top-dose-only effect; inactive means no such curve, though single readings can be large or run the other way; further: the source files actives as falling curves though it sought activators and does not explain the sign; nearly all actives have a fitted effect of over 65% in size
Target sequence (P80244 whole entry, looked up): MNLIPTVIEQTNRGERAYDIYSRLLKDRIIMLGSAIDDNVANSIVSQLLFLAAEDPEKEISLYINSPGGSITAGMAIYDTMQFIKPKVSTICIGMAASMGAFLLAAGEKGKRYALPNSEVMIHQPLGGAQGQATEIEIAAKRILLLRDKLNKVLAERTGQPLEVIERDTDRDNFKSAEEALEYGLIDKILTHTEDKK
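ClpP 10 microg/mL final, pH 8 Tris/KCl buffer with BSA, glycerol, Tween-20; compound pinned in; FRET-FV substrate; RT 20 min; Ex320/Em430; ΔFRET vs ADEP 5.8 microM, DMSO, no enzyme.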
Epigenetic reg: derepresses silenced GFP reporter in murine cells. murine LDR cells, GFP reporter derepression, 30 h. Potency, µM (highest dose often 53.9 µM), inactives show at the top dose GFP activation, usual class: activators. 0.2% of 280,000 active. AID 1865; further: % of control where 0% means no effect; nearly all actives have a fitted effect of over 60% in size
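Murine LDR cells bearing a silenced CMV-driven GFP reporter were exposed to compound for 30 h at 37 C. After PBS washes, GFP-positive cells (20-120 um objects) counted by laser-scanning microplate cytometry.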
RORgamma inh: inhibitors of mouse ROR gamma transcriptional activity. P51450. Drosophila S2 Gal4-RORgamma UAS-luciferase reporter, 20 h. Potency, µM (top dose mostly 53.6 µM), for the others: at the highest dose activity change, negative = inhibition, most hits filed as inhibitors. 5.4% of 310,000 active. AID 2551; further: on the % scale 0 is the no-effect control and ±100 the full control effect; nearly all actives have a fitted effect of over 60% in size
Target sequence (P51450 whole entry, looked up, the tested form may be a part): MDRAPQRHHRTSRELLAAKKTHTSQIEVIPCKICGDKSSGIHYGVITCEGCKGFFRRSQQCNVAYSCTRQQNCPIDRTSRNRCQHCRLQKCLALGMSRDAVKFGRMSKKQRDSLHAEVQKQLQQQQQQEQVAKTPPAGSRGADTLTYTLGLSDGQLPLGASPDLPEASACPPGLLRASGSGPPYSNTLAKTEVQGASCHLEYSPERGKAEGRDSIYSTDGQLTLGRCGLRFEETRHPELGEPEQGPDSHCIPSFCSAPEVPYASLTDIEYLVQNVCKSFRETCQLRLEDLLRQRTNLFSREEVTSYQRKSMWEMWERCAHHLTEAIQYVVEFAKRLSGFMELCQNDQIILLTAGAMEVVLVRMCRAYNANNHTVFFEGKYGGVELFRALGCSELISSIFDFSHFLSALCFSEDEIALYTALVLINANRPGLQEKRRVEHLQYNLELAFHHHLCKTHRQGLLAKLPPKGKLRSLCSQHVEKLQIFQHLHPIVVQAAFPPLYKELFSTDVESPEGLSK
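Compounds are pin-transferred onto Drosophila Schneider cells expressing a copper-inducible Gal4–ROR gamma transactivation domain fusion. After 1 hr, copper sulfate is added to 700 uM final; luciferase is read 20 hr later.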
PINK1 modulator: PINK1 expression modulation; 0.2% of 410,000 active; Potency, µM (highest dose often 76.6 µM), without a hit: top-dose activation (PINK1 increase), hits mostly activators; AID 624263; PINK1 immunofluorescence, high-content cytometry, 24 h; active means well fitted activation curve with a large enough effect; inconclusive means small, poorly fitted or top-dose-only effect; cell line not stated here; further: % of control where 0% means no effect; nearly all actives have a fitted effect of over 65% in size
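Decision-based qHTS: stable cells, 24 h exposure to five compound concentrations, CCCP as control. Fixed cells stained for PINK1 plus nuclear, mitochondrial and cell markers, cytometer read.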
* = called active by the depositor; u = inconclusive; x = no result given; [ ] = dose if it differs, or a comment. A selection: hits, their analogues and other compounds. The true share with any hit is near 8.1%. Unless noted, the call rests on the fitted dose curve; in most records, active means well fitted curve in the direction sought with a large enough effect; inconclusive means small, poorly fitted or top-dose-only effect, or another doubt; inactive means no such curve, though single readings can be large; an effect the other way counts as inactive or inconclusive. Potency means the concentration at half of the fitted maximal effect.

SMILES | Gal4-VP16 FLuc | Sfp inh | ClpP mod | Epigenetic reg | RORgamma inh | PINK1 modulator
NS(=O)(=O)c1ccc(CCNC(=O)c2ccc3nc(CCc4ccccc4)oc3c2)cc1 | x | x | 0% | 3% | x | 0%
Fc1cccc2sc(Nc3nc4c(F)cccc4s3)nc12 | u | 22% | u | -1% | 4.5µM* | 21%
COc1cccc(CN2CCC3(CCC(CNC(=O)c4ccccc4)O3)CC2)c1 (stereo not drawn) | x | x | x | x | x | 1%
Cc1cc(-c2ccc([N+](=O)[O-])cc2)nc2ccccc12 | 0% | -5% | x | -4% | 62% | 0%
COc1cccc(/C=N/NC(=O)CNC(=O)COc2ccccc2)c1O | 1µM* | 16% | -15% | -1% | 0.28µM* | 0%
CCCCOc1cccc(C(=O)NC(=S)Nc2cccnc2)c1 | u | -3% | 2% | -1% | 11µM* | 4%
O=c1oc2ccccc2cc1-c1cn2cc(Cc3ccccc3F)sc2n1 | x | x | 3% | 0% | x | 4%
COc1cc2c(N3CCOCC3)cc(O)c(CC(=O)Nc3ccccc3)c2cc1OC | 1%[0.365 µM] | -29% | 28µM* | 0% | 0% | 4%
CC1CCN(c2oc(-c3cccc4ccccc34)nc2C#N)CC1 | 0% | 9% | 5.6µM* | 3% | -5% | x
Cc1ccc(C(=O)NC(=S)Nc2ccc(NC(=O)c3cccc(Cl)c3)cc2)cc1 | 10µM* | 1% | 1% | 2% | u | 10%
CCOC(=O)C1=C(C)C(c2cccc(Oc3ccccc3)c2)NC(=S)N1 (stereo not drawn) | 18µM* | -10% | x | 1% | 7.1µM* | 2%
O=C(C[N+]1(CC(O)c2ccccc2)CCOCC1)c1ccccc1 (stereo not drawn) | x | x | -1% | x | x | x
COc1cc(CC2COC(=O)C2(O)Cc2ccc(O)c(OC)c2)ccc1O (stereo not drawn) | 7.1µM* | -9% | -1% | 3% | u | -1%
Cc1ccc(/C=C/C(=O)Nc2sc(C)c(C)c2C(=O)OC(C)C)o1 | -13% | u | -2% | 3% | 20% | u
O=C(NCc1cccnc1)/C(=C/c1ccc(-c2cccc(Cl)c2)o1)S(=O)(=O)c1ccccc1 | u | -9% | 1% | -1% | 11µM* | -3%
CC(C)C(=O)Nc1ccc(C(=O)NNC(=S)NC(=O)c2ccccc2[N+](=O)[O-])cc1 | -2% | 11% | 1% | 1% | -3% | 1%
FC(F)(F)c1cnc(N2CCCN(C(=S)Nc3ccccc3)CC2)c(Cl)c1 | u | -5% | x | -1% | 7.9µM* | 5%
CCc1n[nH]c(=S)n1/N=C/c1cccc2ccccc12 | 7.9µM* | -17% | 4% | x | 7.1µM* | -1%
CN(C)c1ccc(C=Nc2ccc(N(C)C)cc2)cc1 | u | 22µM* | 2% | 0% | u | 3%
CC(C)Cn1c(=O)c2ccccc2n2c(CCC(=O)NCc3ccc(Cl)cc3)nnc12 | x | x | -1% | 0% | x | 1%
Cn1nc(-c2ccccc2F)c2cc(C(=O)NCc3ccc(Cl)cc3)sc21 | x | x | 4% | 1% | x | 9%
S=C(NCCc1ccccc1)Nc1ccc(Br)cn1 | 5µM* | -2% | 0% | -1% | 0.28µM* | 2%
COc1ccc(-c2cc(C)no2)cc1S(=O)(=O)NCc1ccco1 | x | x | -8% | u | x | 1%
CCC(CC)C(=O)Nc1nnc(-c2cccs2)s1 | -7% | -5% | 25µM* | -1% | 5% | -2%
O=C(C[n+]1ccccc1Cl)c1ccc(F)cc1 | x | x | -8% | x | x | x
SMILES | Gal4-VP16 FLuc | Sfp inh | ClpP mod | Epigenetic reg | RORgamma inh | PINK1 modulator
Nc1ccc2[nH]c(=S)[nH]c2c1 | x | x | x | x | x | -2%
O=C(NC1CCCCCC1)C(=S)NC1CCCCC1 | 6%[10 µM] | 20µM* | -2% | -2%[10.1 µM] | 1% | 5%
O=c1[nH]c(=O)n(Cc2ccco2)c2c1C(C(F)(F)F)(C(F)(F)F)N=C(CCc1ccccc1)N2 | -12% | -11% | 19% | -1% | u | 3%[38.3 µM]
O=C(COc1ccc2c3c(c(=O)oc2c1)CCC3)NCC(O)c1ccccc1 (stereo not drawn) | 1% | 17% | u | x | -34% | 6%
COCC(=O)N/N=C\c1cccc(OC)c1OC/C=C/c1ccccc1 | u | -2% | -24% | x | 13µM* | -1%
COc1cccc(CNC(=O)CCCn2ncn3c(cc4occc43)c2=O)c1OC | x | x | -5% | -4% | x | 0%
CCOCCc1nn2c(=O)cc(COC(=O)CNC(=O)c3ccc(F)cc3)nc2s1 | x | x | -3% | 1% | x | 1%
S=c1[nH]nc(-c2ccccc2)o1 | -3% | 8% | -2% | 5% | 26% | -1%
O=C1c2nc3cc(-c4ccco4)[nH]n3c(=O)c2CN1Cc1ccccc1 | 1% | 20µM* | 2% | 0% | 0% | -2%
Cc1cc(C)cc(NC(=O)Cn2c(=O)n(Cc3ccco3)c(=O)c3oc4ccccc4c32)c1 | x | x | -1% | 1% | x | 6%
COc1ccccc1-c1nc(C#N)c(N2CCN(Cc3ccccc3)CC2)o1 | -13% | u | 28µM* | -3% | -1% | 2%
NC(=O)OC[C@@H]1[C@H](NC(=O)/C(=N/OCC(=O)O)c2csc(N)n2)C(=O)N1S(=O)(=O)O | -9% | u | x | x | -2% | x
CC1CC(C)(C)NC(=S)N1CCC(=O)N1CCN(c2ccccc2)CC1 (stereo not drawn) | u | -3% | 0% | 1% | 7.9µM* | 1%
CC1(C)OC(c2ccccc2)=C/C(=C/C=N/NC(=O)c2ccncc2)O1 | 5% | -4% | x | -1% | -2% | 3%
CCOc1cc(CNc2ccc(O)cc2)ccc1OCc1ccc(Cl)cc1Cl | u | u | -3% | u | 16µM* | u
COCCOC(=O)c1c(C)nc(SCC(=O)Nc2ccc(OC)cc2)c(C#N)c1-c1ccco1 | -6% | -7% | -1% | -7% | -3% | 6%
CCn1c(=O)n(-c2ccc(F)c(Cl)c2)c(=O)c2c3c(sc21)CN(C(C)=O)CC3 | x | x | -8% | 0% | x | 1%
Cc1csc2nc(=O)c3ccccc3n12 | 1% | 13% | 11µM* | 2% | 0% | -2%
CCOC(=O)CS(=O)(=O)c1nc(-c2ccccc2)cc(C(F)(F)F)n1 | 5µM* | 50µM* | -8% | 1% | 2.8µM* | -3%
CCN1C(=O)/C(=C2\SC(=S)N(CCCOC)C2=O)c2ccccc21 | -4% | 13% | -2% | -1% | -10% | 1%
CCOC(=O)c1c(C)oc2ncnc(Nc3ccc(OC)c(OC)c3)c12 | x | x | 9% | -1% | x | 2%
COc1cc(C(=O)OCc2cc(=O)n3nc(C(C)C)sc3n2)cc(OC)c1OC | x | x | -6% | 0% | x | 1%
Cc1oc2cc3oc(=O)c(CC(=O)NCc4ccccc4)c(C)c3cc2c1C | x | x | -5% | -1% | x | -1%

Source: PubChem BioAssay (National Center for Advancing Translational Sciences (NCATS))
